High-throughput results from PubChem.
Only a selection was taken, and hits are over-represented in it overall.
Pf Dd2 growth = inhibitors of Plasmodium falciparum Dd2 growth. 4.3% of 120,000 active. AID 1347417. P. falciparum Dd2 growth, SYBR Green, 72 h. Potency, µM (highest dose often 28.9 µM), without a hit: top-dose activity, negative = inhibition, most hits filed as inhibitors; active means well fitted inhibition curve with a large enough effect;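 further: plate controls were DMSO vehicle for no effect and reference drug for full effect; nearly all actives have a fitted effect of over 65% in size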
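Infected erythrocytes (Dd2, 0.3% parasitemia, 2.5% hematocrit final) are added to compound in RPMI-1640/Albumax II medium, grown 72 h at 37C in low oxygen, then lysed with saponin/Triton-X containing SYBR Green and read by fluorescence.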
The depositor's hits bear a star; i = inactive; [ ] = remark or other dose. Potency means the concentration at half of the fitted maximal effect.

SMILES | Pf Dd2 growth
Cc1nc(-c2ccc(Cl)cc2)n(Cc2ccc(F)cc2)c(=O)c1CCO | i
COc1ccc(CC2CCN(C(=O)c3c(C)noc3-c3ccc4c(c3)OCO4)CC2)cc1 | 7.94µM*
COc1cc(OC)c(NC(=O)c2ccc3nc(C(C)C)oc3c2)cc1Cl | -11.9%
CN1CC(=O)N(C2CCCC2)Cc2c(NC3CCNCC3)ncnc21 | -0.6%
Cc1cnc(C(=O)NC2C[C@H]3CC[C@@H](C2)N3C(=O)c2cc(F)cc(F)c2)cn1 (some centres undefined) | i
Cc1cccc(N2CCN(C(c3ccc(F)cc3)c3nnc(-c4ccccc4)o3)CC2)c1C (centres undefined) | 11.2µM*
CC(C(=O)NCC1CC1)N1C(=O)COc2ccc(C(=O)COc3ccccc3Cl)cc21 (centres undefined) | i
O=C(O)CCC(=O)N1Cc2ccccc2CC2(CCCCN2Cc2ccncc2)C1 (centres undefined) | 12.6%
CCn1cc(S(=O)(=O)N2C[C@@H](C(=O)NC)[C@H](c3n[nH]c(C)n3)C2)cn1 | -7.8%
O=S(=O)(NC[C@H]1C[C@@H]2CCN1C[C@@H]2CN1CCCCC1)c1ccccc1 | -4.8%[44.1 µM]
CC(Oc1ccc(CN2CCN(CCS(C)(=O)=O)CC2)cc1)C(=O)O (centres undefined) | 4.2%
COc1cccc(CN2CCc3nc(N4CCN(c5ncccn5)CC4)ncc3C2)c1 | 11.2µM*
CC(=O)N1CCC(NC[C@H]2C[C@@H]3CCN2C[C@@H]3c2cc(C3CCCC3)nc(C)n2)CC1 | i
Cc1ccc(C2=Nc3ccccc3N(CC(=O)NCc3ccccc3Cl)C(=O)C2)cc1C | 11.2µM*
CCc1c(C)sc2c1CCN(Cc1ccccc1F)C2c1ccccc1 (centres undefined) | 3.16µM*
O=C(CN1C(=O)CCc2cc(S(=O)(=O)N3CCOCC3)ccc21)NCc1ccc(Cl)cc1 | i
O=C1CCCCC(C(=O)NCc2ccco2)N1 (centres undefined) | 37.7%
Cc1cccc(CN2C(=O)CN=C(c3ccccc3)c3ccccc32)c1 | -14.2%
COCC(=O)N(C1CCOCC1)C1CCN(C(=O)c2ccc(OC)cc2C)CC1 | 4.7%
Cn1c(=O)c2c(-c3ccccc3)n(CCCO)cc2n(C)c1=O | 3.3%
O[C@H]1[C@H](NCc2cccc(C(F)(F)F)c2)[C@@H](c2ccc(N3CCOCC3)nc2)C[C@H]1O | i
O=C(N1CC(Oc2ccc(-c3nc(-c4ccccc4)no3)cc2)C1)C1(c2ccccc2)CC1 | 16.8%[5.79 µM]
COc1ccc(OC2CN(CCC(C)C)C2)cc1 | -19.9%[44.1 µM]
COc1ccc(-c2noc(CC3CCN(C(=O)c4cc(F)cc(F)c4)CC3)n2)cc1 | -25.7%
COCC1(C(=O)N2C[C@@H](C(=O)O)[C@H](c3ccccc3OC)C2)CCC1 | -12.3%
SMILES | Pf Dd2 growth
COc1ccc(C(=O)N2CCC3(C2)NC(=O)c2ccccc2O3)cc1 (centres undefined) | i
Cc1ccc(Cn2cc(-c3ccncc3)cc2C(=O)N(C)Cc2ccccc2)cc1 | -16.0%
O=C(O)c1ccc(-c2ncc3cnc(C4=CCOCC4)cn23)cc1 | -18.2%[44.1 µM]
CCC(CC)c1cc([C@H]2CN3CC[C@H]2C[C@@H]3COC(=O)Nc2ccccc2)nc(-c2ccncc2)n1 | -13.5%
COc1ccc(C(=O)N2CCC(N3CC4CCCN4C3=O)CC2)cc1 (centres undefined) | 16.4%
c1ccc(-n2cc(CN3CCC(Oc4ccncc4)CC3)nn2)cc1 | -22.1%
CCc1cccc(NC(=O)Cn2c(COc3ccc(OC)cc3)nc(C)c(CCO)c2=O)c1 | 23.8%
COc1ccc(Cl)cc1NC(=O)Cn1c(=O)n(CCCC(=O)NCCc2ccc(OC)c(OC)c2)c(=O)c2ccccc21 | 11.2µM*
NCc1cccc(-c2ccccc2F)c1 | 11.2µM*
Cc1cccc(CN2CCc3nc(N4CCN(c5ccccn5)CC4)ncc3C2)c1 | i
Cc1cc(C)c2nonc2c1S(=O)(=O)N1C[C@@H](N(C)C)[C@H](C(C)C)C1 | 11.2µM*
Cc1nnc(N2CCC(C(=O)NCCc3ccccc3)CC2)c2nn(-c3ccccc3)c(C)c12 | -16.1%
CN(C)C(=O)c1ccc(OC2CCN(C(=O)C3CC3)CC2)nc1 | 28.0%
O[C@@H]1C[C@@H](c2nc(Cc3ccc(F)cc3Cl)no2)N(Cc2ccc(OC(F)(F)F)cc2)C1 | 7.94µM*
COCC1CN(C2CCC2)CC12CCN(C(=O)C(C)C)CC2 (centres undefined) | -11.0%
COc1ccc(N2CC3CCC(C2)N3Cc2ccc(-c3ccccc3)cc2)cc1 | 8.9%
O=C(O)CCCC(=O)N1Cc2ccccc2CC2(CCCCN2Cc2ccncc2)C1 (centres undefined) | 7.3%
CCOC(=O)c1c(C)[nH]c(C)c1S(=O)(=O)NCC(=O)N1CCN(c2ccccc2F)CC1 | i
Fc1ccc(Cn2ccnc2-c2ccccn2)c(Cl)c1 | -16.3%
O=Cc1cccc(-c2ccc(F)cc2F)c1 | -11.0%[44.1 µM]
Cc1cc(-n2c(C)nc3ccccc3c2=O)ccc1NC(=O)c1cccc([N+](=O)[O-])c1 | 8.91µM*
COCC(=O)N1CC[C@H](c2nnc(C(C)(C)C)o2)C1 | 13.3%[44.1 µM]
Clc1cccc(-c2ccc(CNc3ncncn3)o2)c1 | -14.4%
Cc1cccc(-c2ocnc2C(=O)N2CCCOCCNC(=O)CC2)c1 | 23.7%
CCCC(=O)N1Cc2ccccc2CC2(CCCCN2CC2CCOCC2)C1 (centres undefined) | 8.91µM*
SMILES | Pf Dd2 growth
COCCn1nc2n(c1=O)CCN(C(=O)c1cncc(Br)c1)CC2 | 51.8%
O=C(c1ccc(C(F)(F)F)cc1)N1CCC2(C1)C(=O)N(c1ccccc1)c1ccccc12 (centres undefined) | 10µM*
CCn1cc(S(=O)(=O)N2CCCCC2c2nc(CCOc3ccc(F)cc3)no2)cn1 (centres undefined) | -1.2%
Cc1nc(-c2cccs2)cc([C@H]2CN3CC[C@H]2C[C@@H]3CNC(=O)c2ccc3c(c2)OCO3)n1 | 8.91µM*
COCc1cn(C[C@H]2C[C@@H](NC(=O)c3cncnc3)[C@H](O)[C@@H]2O)nn1 | -1.1%[44.1 µM]
CN1C(=O)C2(CCN(Cc3ccnn3C)C2)c2ccccc21 (centres undefined) | -22.1%[44.1 µM]
COCCc1nncn1C1CCN(C(=O)c2ccccc2C(F)(F)F)CC1 | i
COc1ccccc1-c1cc([C@H]2CN3CC[C@H]2C[C@@H]3COC(=O)Nc2ccccc2)nc(C)n1 | i
O=S(=O)(c1ccc(-c2ccno2)s1)N1CCC2(CCNCC2)C1 | -21.3%
O=C(NC1CCCC1)NC1CCN(c2nc3ncccc3o2)CC1 | 0.9%[44.1 µM]
O=C(NC1CCN(c2cc(C(F)(F)F)ncn2)CC1)c1cccc(Cl)c1 | -5.5%
CC(=O)N[C@@H]1CNC[C@H]1CO | 37.3%
CCNC(=O)C1CCN(c2nnc(C)c3c(C)n(-c4ccc(OC)cc4)nc23)CC1 | 8.91µM*
Clc1ccc(-c2nc(C3CC3)nc3c2CCN(Cc2ccccc2)CC3)cc1 | i
COc1ccc2nc(N(Cc3cccnc3)C(C)=O)sc2c1 | i
CNC(=O)[C@@H]1C[C@@H](n2cc(CNC(=O)Cc3ccccc3)nn2)CN1 | 0.6%
Cc1ccsc1C(=O)N1CCCC(c2noc(COc3ccccc3)n2)C1 (centres undefined) | i
Cc1noc(-c2ccc3c(c2)OCO3)c1C(=O)N1CCC(Cc2ccccc2)CC1 | i
